Measured values published in PubChem BioAssay (NCATS).
Results filed as inconclusive are left out. Activity calls are given as the source filed them. Calls follow the shape of the dose curve; as a rule, active = well fitted inhibition curve with a large enough effect; inconclusive = small, poorly fitted or top-dose-only effect; inactive = flat fitted curve, though single readings scatter.

Columns and labels:
CRL-7250 = normal cell line; test: Cytotoxic Profiling of Annotated Libraries Using Quantitative High-Throughput Screening (AID 1296008); details: Five cell lines viability, CellTiter-Glo ATP luminescence, 48-72 h; max response: hits give low values; as to max response: % is scaled to controls: 0 for no effect and ±100 for the full control effect
In short: (§1)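 Cells exposed to compounds for 48 or 72 hr at 37 degrees Celsius. Viability read as ATP-coupled luminescence with CellTiter-Glo after 10 min at room temperature.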

HaCat = test: as above; details: Five cell lines viability, CellTiter-Glo ATP luminescence, 48-72 h; max response: hits give low values
In short: as §1

FAB9 = test: qHTS profiling for inhibitors of Plasmodium falciparum proliferation (AID 504749); also: potency is read from the fitted curve at half-maximal effect; details: P. falciparum in erythrocytes, SYBR Green DNA, 72 h; series mostly up to 28.7 µM
In short: (§2)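 Each compound contacts P. falciparum-infected red blood cells for 72 h at 37 C; lysis buffer (Tris, EDTA, saponin, Triton X, SYBR Green I) is added and fluorescence measured next morning; values normalized to controls.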

GB4 = test: as above; details: P. falciparum in erythrocytes, SYBR Green DNA, 72 h; series mostly up to 28.7 µM
In short: as §2

HB3 = test: as above; details: P. falciparum in erythrocytes, SYBR Green DNA, 72 h; series mostly up to 28.7 µM
In short: as §2

JCK = test: as above; details: P. falciparum in erythrocytes, SYBR Green DNA, 72 h; series mostly up to 28.7 µM
In short: as §2

N140 = test: as above; details: P. falciparum in erythrocytes, SYBR Green DNA, 72 h; series mostly up to 28.7 µM
In short: as §2

P93_24 = test: as above; details: P. falciparum in erythrocytes, SYBR Green DNA, 72 h; series mostly up to 28.7 µM
In short: as §2

P94_40 = test: as above; details: P. falciparum in erythrocytes, SYBR Green DNA, 72 h; series mostly up to 28.7 µM
In short: as §2

PAD = test: as above; details: P. falciparum in erythrocytes, SYBR Green DNA, 72 h; series mostly up to 28.7 µM
In short: as §2

PC15 = test: as above; details: P. falciparum in erythrocytes, SYBR Green DNA, 72 h; series mostly up to 28.7 µM
In short: as §2

PC26 = test: as above; details: P. falciparum in erythrocytes, SYBR Green DNA, 72 h; series mostly up to 28.7 µM
In short: as §2

PC49 = test: as above; details: P. falciparum in erythrocytes, SYBR Green DNA, 72 h; series mostly up to 28.7 µM
In short: as §2

SC27B = test: as above; details: P. falciparum in erythrocytes, SYBR Green DNA, 72 h; series mostly up to 28.7 µM
In short: as §2

TAB109 = test: as above; details: P. falciparum in erythrocytes, SYBR Green DNA, 72 h; series mostly up to 28.7 µM
In short: as §2

TAB113 = test: as above; details: P. falciparum in erythrocytes, SYBR Green DNA, 72 h; series mostly up to 28.7 µM
In short: as §2

TAB165 = test: as above; details: P. falciparum in erythrocytes, SYBR Green DNA, 72 h; series mostly up to 28.7 µM
In short: as §2

W2 = test: as above; details: P. falciparum in erythrocytes, SYBR Green DNA, 72 h; series mostly up to 28.7 µM
In short: as §2

ICS = test: as above; details: P. falciparum in erythrocytes, SYBR Green DNA, 72 h; series mostly up to 28.7 µM
In short: as §2
Also: nearly all actives have a fitted effect of over 60% in size.

COc1cc2c(cc1OC)[C@@H]1Cc3ccc(OC)c(OC)c3CN1CC2
inactive: max response (CRL-7250) -7.12% | max response (HaCat) -3.71%

Cc1ccc(NC(=O)c2ccc(CN3CCN(C)CC3)cc2)cc1Nc1nc(-c2cccnc2)cs1
inactive: max response (CRL-7250) -52.7% | max response (HaCat) -8.86%

C[C@@H]1CC=CC=CC=CC=C[C@@H](O[C@@H]2O[C@H](C)[C@@H](O)[C@H](N)[C@H]2O)C[C@@H]2O[C@](O)(C[C@@H](O)C[C@@H]3O[C@@H]3C=CC(=O)O1)C[C@H](O)[C@@H]2C(=O)O
inactive: max response (CRL-7250) -2.36% | max response (HaCat) -1.58%

CCCCCCOC(=O)N=C(N)c1ccc(NCc2nc3cc(C(=O)N(CCC(=O)OCC)c4ccccn4)ccc3n2C)cc1
inactive: max response (CRL-7250) -14.3% | outcome (HaCat)

CNC(=O)c1cc(COc2nnc(Nc3ccc(Cl)cc3)c3ccoc23)ccn1
inactive: max response (CRL-7250) -22.5% | max response (HaCat) 1.3%

CCC(=C(c1ccc(O)cc1)c1ccc(OCCNC)cc1)c1ccccc1
inactive: max response (CRL-7250) -6.43% | max response (HaCat) -11.9%

CN(C)CCOc1cc(-c2cn[nH]c2)ccc1NC(=O)C1COc2ccccc2O1 (stereo not given)
inactive: outcome (CRL-7250) | outcome (HaCat)

CCCCC[C@H](O)C=C[C@H]1[C@H](O)CC(=O)[C@H]1CC=CCCCC(=O)O
inactive: max response (CRL-7250) 2.95% | outcome (HaCat)

CN1CCC(COc2cnc(-c3cccc(Cn4nc(-c5cccc(C#N)c5)ccc4=O)c3)nc2)CC1
inactive: outcome (CRL-7250) | outcome (HaCat)

CN(C)c1ccccc1CN1CCCN(Cc2ccccc2N(C)C)C1c1ccncc1
inactive: outcome (CRL-7250) | outcome (HaCat)

C[C@@H](O)[C@H]1C(=O)N2C(C(=O)OCOC(=O)C(C)(C)C)=C(SC3CN(C4=NCCS4)C3)[C@H](C)[C@H]12
inactive: max response (CRL-7250) 0.148% | outcome (HaCat)

COc1ccc(C=CC(=O)Nc2ccccc2C(=O)O)cc1OC
inactive: max response (CRL-7250) -5.04% | max response (HaCat) -7.89%

COc1cc2c(cc1OC)CC(=O)N(CCCN(C)C[C@H]1Cc3cc(OC)c(OC)cc31)CC2
inactive: outcome (FAB9) | Potency (GB4) | Potency (HB3) | outcome (JCK) | Potency (N140) | Potency (P93_24) | Potency (P94_40) | Potency (PAD) | outcome (PC15) | Potency (PC26) | outcome (PC49) | Potency (SC27B) | Potency (TAB109) | Potency (TAB113) | Potency (TAB165)

CN1CC(=O)N2C(Cc3c([nH]c4ccccc34)[C@H]2c2ccc3c(c2)OCO3)C1=O (stereo not given in full)
inactive: outcome (FAB9) | Potency (GB4) | Potency (HB3) | outcome (JCK) | Potency (N140) | Potency (P94_40) | Potency (PAD) | outcome (PC15) | Potency (PC26) | outcome (PC49) | Potency (SC27B) | Potency (TAB109) | Potency (TAB113) | Potency (TAB165) | Potency (W2)

Clc1ccc(COC(Cn2ccnc2)c2ccc(Cl)cc2Cl)c(Cl)c1 (stereo not given)
active: Potency (GB4) 5100 nM | Potency (HB3) 3550 nM | Potency (ICS) 1000 nM | Potency (N140) 2240 nM | Potency (P93_24) 1410 nM | Potency (P94_40) 2820 nM | Potency (PAD) 3550 nM | Potency (PC26) 2560 nM | Potency (SC27B) 2820 nM | Potency (TAB109) 3980 nM | Potency (TAB113) 3160 nM | Potency (TAB165) 1000 nM | Potency (W2) 2280 nM
inactive: outcome (PC49)

Fc1ccc(C(c2ccc(F)cc2)N2CCN(CC=Cc3ccccc3)CC2)cc1
active: Potency (GB4) 16900 nM | Potency (W2) 8490 nM
